This note sets out measurements from PubChem BioAssay (EPA / NIEHS).

Activity calls are given as the source filed them. How the source made its calls: active means hit-call score of the fitted dose curve at least 0.9, where 1 is the maximum; inactive means score below 0.9.

The AC50 is the midpoint of the concentration-response curve, whichever way the signal moves.

Fatty acid synthase (Homo sapiens), sequence (P49327 whole entry, looked up): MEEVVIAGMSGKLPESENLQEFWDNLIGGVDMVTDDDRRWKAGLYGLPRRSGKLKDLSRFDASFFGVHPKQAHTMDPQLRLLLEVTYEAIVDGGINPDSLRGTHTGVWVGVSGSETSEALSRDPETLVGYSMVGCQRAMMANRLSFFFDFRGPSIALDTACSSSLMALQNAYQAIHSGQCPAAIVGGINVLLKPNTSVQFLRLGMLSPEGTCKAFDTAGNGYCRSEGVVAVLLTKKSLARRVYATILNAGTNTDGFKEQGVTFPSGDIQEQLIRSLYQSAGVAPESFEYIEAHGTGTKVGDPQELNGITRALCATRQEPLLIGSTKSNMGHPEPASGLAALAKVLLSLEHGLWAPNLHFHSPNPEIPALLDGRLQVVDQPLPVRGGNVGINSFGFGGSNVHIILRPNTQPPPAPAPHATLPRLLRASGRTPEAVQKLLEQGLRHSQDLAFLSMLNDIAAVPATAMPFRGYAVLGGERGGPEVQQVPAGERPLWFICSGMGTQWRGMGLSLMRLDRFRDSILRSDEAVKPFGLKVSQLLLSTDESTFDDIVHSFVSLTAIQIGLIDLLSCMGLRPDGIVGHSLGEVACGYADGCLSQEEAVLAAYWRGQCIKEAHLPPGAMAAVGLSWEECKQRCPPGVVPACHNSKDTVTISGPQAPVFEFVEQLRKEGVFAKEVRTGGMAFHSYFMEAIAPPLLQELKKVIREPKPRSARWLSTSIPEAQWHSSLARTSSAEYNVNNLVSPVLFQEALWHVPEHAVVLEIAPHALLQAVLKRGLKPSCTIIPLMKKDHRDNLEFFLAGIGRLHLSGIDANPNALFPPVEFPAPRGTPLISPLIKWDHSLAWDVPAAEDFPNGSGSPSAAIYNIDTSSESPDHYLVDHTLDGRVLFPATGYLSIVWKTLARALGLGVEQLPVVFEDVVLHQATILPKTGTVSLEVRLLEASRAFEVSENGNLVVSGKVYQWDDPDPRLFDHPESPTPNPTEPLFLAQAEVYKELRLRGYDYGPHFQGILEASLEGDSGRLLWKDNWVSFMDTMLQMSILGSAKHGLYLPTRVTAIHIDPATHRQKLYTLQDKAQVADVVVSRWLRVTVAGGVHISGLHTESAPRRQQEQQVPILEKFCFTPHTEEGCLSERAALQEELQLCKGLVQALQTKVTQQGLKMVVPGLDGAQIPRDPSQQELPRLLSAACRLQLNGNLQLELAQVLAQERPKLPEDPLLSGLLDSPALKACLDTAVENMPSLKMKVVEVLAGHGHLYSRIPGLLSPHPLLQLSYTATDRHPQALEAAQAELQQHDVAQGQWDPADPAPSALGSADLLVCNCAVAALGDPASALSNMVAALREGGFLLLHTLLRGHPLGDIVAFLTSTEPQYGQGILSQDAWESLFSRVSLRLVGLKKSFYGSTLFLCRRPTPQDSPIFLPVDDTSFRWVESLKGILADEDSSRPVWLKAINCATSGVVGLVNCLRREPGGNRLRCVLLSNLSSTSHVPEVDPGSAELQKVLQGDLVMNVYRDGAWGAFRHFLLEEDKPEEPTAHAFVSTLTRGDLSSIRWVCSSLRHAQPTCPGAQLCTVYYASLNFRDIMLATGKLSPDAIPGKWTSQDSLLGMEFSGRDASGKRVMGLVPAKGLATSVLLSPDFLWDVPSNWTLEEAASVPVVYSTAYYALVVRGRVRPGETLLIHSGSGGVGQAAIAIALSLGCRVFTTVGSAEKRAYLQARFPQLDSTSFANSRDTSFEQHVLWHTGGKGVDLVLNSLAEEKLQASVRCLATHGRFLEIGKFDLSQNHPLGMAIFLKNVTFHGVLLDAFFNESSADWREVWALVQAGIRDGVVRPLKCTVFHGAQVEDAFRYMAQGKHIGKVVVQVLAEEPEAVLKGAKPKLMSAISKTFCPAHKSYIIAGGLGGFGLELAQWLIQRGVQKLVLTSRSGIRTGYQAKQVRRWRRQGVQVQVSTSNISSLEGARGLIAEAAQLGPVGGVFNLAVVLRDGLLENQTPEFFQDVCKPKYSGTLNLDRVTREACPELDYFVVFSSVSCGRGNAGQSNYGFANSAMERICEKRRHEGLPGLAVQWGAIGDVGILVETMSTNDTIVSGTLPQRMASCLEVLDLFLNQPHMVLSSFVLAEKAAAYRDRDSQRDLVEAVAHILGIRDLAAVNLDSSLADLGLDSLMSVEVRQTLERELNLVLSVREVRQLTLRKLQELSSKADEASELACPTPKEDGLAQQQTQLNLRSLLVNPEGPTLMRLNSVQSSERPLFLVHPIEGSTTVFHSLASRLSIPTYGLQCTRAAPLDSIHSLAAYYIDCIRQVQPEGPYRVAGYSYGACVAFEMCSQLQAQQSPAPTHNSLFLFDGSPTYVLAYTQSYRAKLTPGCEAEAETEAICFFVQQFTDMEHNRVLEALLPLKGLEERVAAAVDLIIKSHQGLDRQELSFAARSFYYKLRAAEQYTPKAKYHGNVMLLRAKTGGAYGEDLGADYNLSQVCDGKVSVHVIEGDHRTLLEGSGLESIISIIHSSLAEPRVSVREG

Read-out in the first experiment: Tumor necrosis factor receptor superfamily member 6 (Homo sapiens) (UniProt P25445)
In words: LTEA_HepaRG_FAS: Life Technologies and Expression Analysis (LTEA) Assay for Fas cell surface death receptor (FAS) using HepaRG (AID 2283447). The conditions noted are these: mRNA level, 48 h; actives raise or lower the signal. An outline of the steps:
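FAS transcript level was measured by TaqMan qRT-PCR against three housekeeping genes after 48 h chemical exposure. Cells were HepaRG, 0.5% DMSO vehicle, with a top concentration of 100 uM and half-log dilutions over eight points, in duplicate.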
For `CS(=O)(=O)NC(=O)c1cc(Oc2ccc(C(F)(F)F)cc2Cl)ccc1[N+](=O)[O-]`, the molecule was classed as inactive.

`CCC12COCN1COC2`: the outcome was inactive.

As for `N#CC(Br)Br`, the molecule was called inactive.

Read-out in a further experiment: Fatty acid synthase (Homo sapiens) (UniProt P49327)
Put plainly: LTEA_HepaRG_FASN: Life Technologies and Expression Analysis (LTEA) Assay for Fatty Acid Synthase (FASN) using HepaRG (AID 2283448).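 On AC50: differentiated human HepaRG liver cells in serum-free induction medium.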 Particulars: mRNA level, 48 h; actives raise or lower the signal. An outline of the steps: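 Transcript-level assay: HepaRG liver cells are treated for 48 h across an eight-point range topping at 100 uM, and FASN mRNA, normalized to three housekeeping genes, is compared with DMSO controls in both directions.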
Turning to `CCCCCCCCn1sccc1=O`, the AC50 is 75.1 µM (active).

Turning to `Clc1ccccc1Cl`, the molecule was classed as inactive.

With `Cc1ccc([N+](=O)[O-])cc1`, the call was inactive.

As to `Oc1ccccc1Cl`, the outcome was inactive.

For the molecule `O=C(O)C1C2CCC(O2)C1C(=O)O` (centres undefined), the AC50 is 84.3 µM (active).

Turning to `N#CC(Br)(Br)C(N)=O`, the molecule was called inactive.

Take `O=[N+]([O-])C(Br)(CO)CO`: the outcome was inactive.

With `Clc1ccc(C(c2ccc(Cl)cc2)C(Cl)Cl)cc1`, the AC50 is 73.7 µM (active).

For `CCCCCCCCOC(=O)c1ccc(C(=O)OCCCCCCCC)c(C(=O)OCCCCCCCC)c1`, the call was inactive.

As for `OCCOCCO`, the call was inactive.

With `CC(C)(C)OOC(C)(C)CCC(C)(C)OOC(C)(C)C`, the molecule was classed as inactive.

With `c1ccc2c(c1)-c1cccc3cccc-2c13`, the AC50 is 69.1 µM (active).

Turning to `C[C@]12C=CC3=C4CCC(=O)C=C4CC[C@H]3[C@@H]1CC[C@@H]2O`, the AC50 is 61 µM (active).

Take `OCCCBr`: the molecule was classed as inactive.

For the molecule `Nc1cc(Cl)cc(C(=O)O)c1Cl`, the call was inactive.

As for `[Cl-].[Cl-].[Hg+2]`, the outcome was inactive.

Take `CN(C)c1ccc(C(=O)c2ccc(N(C)C)cc2)cc1`: the call was inactive.

Regarding `COC(=O)c1ccccc1N`, the molecule was classed as inactive.

For the molecule `ClC1=C(Cl)[C@]2(Cl)[C@H]3[C@H]([C@@H]4C=C[C@H]3C4)[C@@]1(Cl)C2(Cl)Cl`, the AC50 was 28.7 µM (active).

With `CCCSC(=O)N(CCC)CCC`, the molecule was called inactive.

Regarding `ClC1=C(Cl)C2(Cl)C3C(Cl)C=CC3C1(Cl)C2(Cl)Cl` (centres undefined), the molecule was classed as inactive.

With `OCCCl`, the molecule was classed as inactive.

Turning to `Cc1ccc(N)cc1`, the molecule was classed as inactive.

For `C1=Cc2cccc3cccc1c23`, the molecule was called inactive.

As to `O=C1CCCO1`, the outcome was inactive.

For the molecule `CS(=O)(=O)NC(=O)c1cc(Oc2ccc(C(F)(F)F)cc2Cl)ccc1[N+](=O)[O-]`, the outcome was inactive.

For the molecule `CCC12COCN1COC2`, the molecule was classed as inactive.

As for `N#CC(Br)Br`, the molecule was called inactive.

Read-out in a further experiment: Cyclin D2 (CCND2), CCND2 (gene 894)
In words: LTEA_HepaRG_CCND2: Life Technologies and Expression Analysis (LTEA) Assay for Cyclin D2 (CCND2) using HepaRG (AID 2283449). Particulars: mRNA level, 48 h; actives raise or lower the signal. An outline of the steps: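 Read-out is CCND2 mRNA level measured by qRT-PCR in human HepaRG liver cells and normalised to three housekeeping genes. Chemicals were applied for 48 h at up to 100 uM, with gain or loss fitted relative to 0.5% DMSO.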
As for `Cc1ccc([N+](=O)[O-])cc1`, the molecule was called inactive.

Take `Oc1ccccc1Cl`: the molecule was called inactive.

Turning to `O=C(O)C1C2CCC(O2)C1C(=O)O` (centres undefined), the outcome was inactive.

As to `O=[N+]([O-])C(Br)(CO)CO`, the result was inactive.

Regarding `Clc1ccc(C(c2ccc(Cl)cc2)C(Cl)Cl)cc1`, the call was inactive.

As for `CCCCCCCCOC(=O)c1ccc(C(=O)OCCCCCCCC)c(C(=O)OCCCCCCCC)c1`, the result was inactive.

As for `OCCOCCO`, the outcome was inactive.

As for `CC(C)(C)OOC(C)(C)CCC(C)(C)OOC(C)(C)C`, the molecule was called inactive.

Turning to `c1ccc2c(c1)-c1cccc3cccc-2c13`, the molecule was called inactive.

Consider `OCCCBr`, for which the molecule was called inactive.

For `Nc1cc(Cl)cc(C(=O)O)c1Cl`, the molecule was classed as inactive.

In the case of `[Cl-].[Cl-].[Hg+2]`, the outcome was inactive.

`COC(=O)c1ccccc1N`: the molecule was called inactive.

Take `ClC1=C(Cl)[C@]2(Cl)[C@H]3[C@H]([C@@H]4C=C[C@H]3C4)[C@@]1(Cl)C2(Cl)Cl`: the outcome was inactive.

Take `CCCSC(=O)N(CCC)CCC`: the molecule was called inactive.

Consider `OCCCl`, for which the outcome was inactive.

As for `Cc1ccc(N)cc1`, the call was inactive.

Turning to `C1=Cc2cccc3cccc1c23`, the outcome was inactive.

On to `O=C1CCCO1`, for which the molecule was classed as inactive.

Consider `N#CC(Br)Br`, for which the result was inactive.

Read-out in a further experiment: Cyclin Dependent Kinase Inhibitor 1A (CDKN1A), CDKN1A (gene 1026)
Put plainly: LTEA_HepaRG_CDKN1A: Life Technologies and Expression Analysis (LTEA) Assay for Cyclin Dependent Kinase Inhibitor 1A (CDKN1A) using HepaRG (AID 2283450). The conditions noted are these: mRNA level, 48 h; actives raise or lower the signal. An outline of the steps:
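HepaRG, 48 h dosing, 8-pt half-log series from 100 uM top, 0.5% DMSO vehicle, duplicates. Readout: TaqMan qRT-PCR of CDKN1A transcript, housekeeping-normalized (ACTB, GAPDH, POLR2A). Up/down curve fit relative to DMSO.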
Take `CCCCCCCCn1sccc1=O`: the result was inactive.

Regarding `Clc1ccccc1Cl`, the molecule was classed as inactive.

For the molecule `Cc1ccc([N+](=O)[O-])cc1`, the molecule was called inactive.

Regarding `Oc1ccccc1Cl`, the molecule was classed as inactive.

`O=C(O)C1C2CCC(O2)C1C(=O)O` (centres undefined): the AC50 was 35.8 µM (active).

Consider `N#CC(Br)(Br)C(N)=O`, for which the call was inactive.

`O=[N+]([O-])C(Br)(CO)CO`: the outcome was inactive.

Take `Clc1ccc(C(c2ccc(Cl)cc2)C(Cl)Cl)cc1`: the molecule was classed as inactive.

For the molecule `CCCCCCCCOC(=O)c1ccc(C(=O)OCCCCCCCC)c(C(=O)OCCCCCCCC)c1`, the molecule was classed as inactive.

On to `OCCOCCO`, for which the outcome was inactive.

Turning to `CC(C)(C)OOC(C)(C)CCC(C)(C)OOC(C)(C)C`, the outcome was inactive.

Consider `c1ccc2c(c1)-c1cccc3cccc-2c13`, for which the result was inactive.

For the molecule `C[C@]12C=CC3=C4CCC(=O)C=C4CC[C@H]3[C@@H]1CC[C@@H]2O`, the molecule was classed as inactive.

Regarding `OCCCBr`, the molecule was called inactive.

On to `Nc1cc(Cl)cc(C(=O)O)c1Cl`, for which the molecule was classed as inactive.

Take `[Cl-].[Cl-].[Hg+2]`: the result was inactive.

As for `CN(C)c1ccc(C(=O)c2ccc(N(C)C)cc2)cc1`, the molecule was called inactive.

Regarding `COC(=O)c1ccccc1N`, the molecule was classed as inactive.

With `ClC1=C(Cl)[C@]2(Cl)[C@H]3[C@H]([C@@H]4C=C[C@H]3C4)[C@@]1(Cl)C2(Cl)Cl`, the result was inactive.

For the molecule `CCCSC(=O)N(CCC)CCC`, the molecule was classed as inactive.

As for `ClC1=C(Cl)C2(Cl)C3C(Cl)C=CC3C1(Cl)C2(Cl)Cl` (centres undefined), the call was inactive.

As to `OCCCl`, the outcome was inactive.

Turning to `Cc1ccc(N)cc1`, the call was inactive.

As for `C1=Cc2cccc3cccc1c23`, the call was inactive.

Regarding `O=C1CCCO1`, the molecule was classed as inactive.

`CS(=O)(=O)NC(=O)c1cc(Oc2ccc(C(F)(F)F)cc2Cl)ccc1[N+](=O)[O-]`: the molecule was classed as inactive.

Turning to `CCC12COCN1COC2`, the outcome was inactive.

For `N#CC(Br)Br`, the molecule was called inactive.
